# Experimental data reported in PubChem BioAssay AID1240 (Sanford-Burnham Center for Chemical Genomics, 2008).
# Out of some 50,000 compounds screened, about 800 (1.6%) showed an effect of 50% or more. What follows is part of a selection rich in strong results, with near analogues and random picks from the rest.
# Biological target: Bcl-2-like protein 10 (Homo sapiens) (UniProt Q9HD36)
# Experiment: Phenotype converters, Bcl-B/TR3 peptide binding displacement, primary biochemical FP (AID 1240);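 note: 0% = Bcl-B with tracer peptide and DMSO and 100% = tracer peptide lacking Bcl-B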
# Conditions: GST-Bcl-B / FITC-TR3 peptide fluorescence polarization; stronger effect = higher value; compound at 3.75 mg/L
# Bcl-2-like protein 10 (Homo sapiens), sequence (Q9HD36 whole entry, looked up): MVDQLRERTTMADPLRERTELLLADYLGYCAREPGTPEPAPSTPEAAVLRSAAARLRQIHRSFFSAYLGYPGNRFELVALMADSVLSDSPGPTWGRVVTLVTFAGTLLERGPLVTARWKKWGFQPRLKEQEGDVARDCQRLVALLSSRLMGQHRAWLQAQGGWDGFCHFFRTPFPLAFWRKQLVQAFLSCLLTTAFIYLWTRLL
row,SMILES,displacement
1,CCN1C(=O)/C(=C\c2cc(Cl)c(OCCOc3cccc(OC)c3)c(OC)c2)SC1=S,2.9%
2,CCOC(=O)c1c(C)oc2cc(Br)c(OCC(=O)OCc3ccccc3)cc12,10.8%
3,O=C1/C(=C/c2ccc(Br)o2)SC(=S)N1c1cccc(C(F)(F)F)c1,21.6%
4,Cc1cc(C)nc(SCC(=O)NN=C2CCCCCC2)n1,3.9%
5,CCOC(=O)C1=C(C)N=c2s/c(=C/c3ccc(Cl)cc3)c(=O)n2C1c1ccccc1 (stereo not drawn),90.8%
6,O=C1NC(=O)N(c2ccc3c(c2)OCO3)C(=O)/C1=C/c1ccc(I)o1,17.5%
7,Cc1ccc2[nH]c(O)c(N=NC(=O)c3cc4ccccc4nc3C)c2c1,5.5%
8,CCn1nnnc1-c1ccc(OC)c(S(=O)(=O)Nc2ccc(F)cc2)c1,6.1%
9,Cc1ccc(NC(=S)NN2CCN(C)CC2)cc1,5.2%
10,Cc1cc(-n2cc(C=O)c(-c3ccccc3)n2)nc2ccccc12,75.4%
11,COc1cc(/C=C2\C(=O)NC(=O)N(c3ccc(Cl)cc3)C2=O)cc(Cl)c1OC,-2.2%
12,O=C1c2cccc3cccc(c23)C(=O)N1/N=C/c1ccco1,25.1%
13,CCOc1ccc(N(CC(=O)Nc2ccccc2OCC)S(=O)(=O)c2ccc(SC)cc2)cc1,15.2%
14,CCOc1c(I)cc(/C=C2\C(=O)ON=C2c2ccccc2)cc1OC,3.5%
15,O=c1oc2cc(OCc3c(F)c(F)c(F)c(F)c3F)ccc2cc1-c1ccc2ccccc2n1,-49.7%
16,CC(C)C(=O)Nc1cc(C(F)(F)F)cc(C(F)(F)F)c1,-2.9%
17,C=CCN1C(=O)/C(=C\C=C\c2ccccc2)SC1=S,6.3%
18,CCOC(=O)NC(NC(=O)OCC)c1cccc([N+](=O)[O-])c1,-5.1%
19,Cc1cc(NC(=O)c2ccc(-c3ccc(Br)cc3)o2)ccc1NC(=O)c1ccco1,-2.6%
20,COc1ccc(C2=C/C(=C\c3cccc(OC(C)=O)c3)C(=O)O2)cc1,25.4%
21,COc1ccc(N2C(=O)/C(=C/c3ccc(OC)c(OC)c3)SC2=S)cc1,6.5%
22,Cc1c(Cl)cccc1NC(=O)C1c2ccccc2Oc2ccccc21,11.9%
23,O=C(c1cccc(F)c1)N1CCN(c2ccc([N+](=O)[O-])cc2)CC1,118%
24,CC(C)C1=NN2C(=N)/C(=C/c3ccc(-c4ccc(F)c(Cl)c4)o3)C(=O)N=C2S1,146%
25,Cc1ccc(N2C(=O)c3ccc(C(=O)O)cc3C2=O)nc1,-10.6%
26,COC(=O)c1cc(Cl)c(NC(=O)C(c2ccccc2)c2ccccc2)cc1OC,-16.6%

row,SMILES,displacement
1,Cc1cc(/C=N/NC(=O)c2ccccn2)c(C)n1-c1cccc(Cl)c1,-15.5%
2,CCOc1cc(C2/C(=C(\O)c3ccc(C)cc3)C(=O)C(=O)N2c2nncs2)ccc1O (stereo not drawn),8.3%
3,O=C(CC1S\C(=N/N=C/C=C/c2ccccc2)NC1=O)Nc1ccc(C(=O)O)cc1 (stereo not drawn),41.6%
4,O=c1[nH]c(/C=C/c2ccc(OCc3ccccc3)cc2)c([N+](=O)[O-])c(=O)[nH]1,114%
5,CSc1ccc(/C=N\NC(=O)c2cnccn2)cc1,109%
6,CCOC(=O)C1=C(C)N=c2s/c(=C\c3ccc(C(C)=O)cc3)c(=O)n2C1c1ccccc1 (stereo not drawn),76.2%
7,Cc1ccc(-c2nc3ccccc3[nH]2)s1,0.7%
8,O=C(N/N=C\c1ccc(Cl)c(Cl)c1)c1cnccn1,-7.3%
9,COc1ccc(C2CC(=O)C3=C(C2)Nc2ccccc2NC3c2cc(C)ccc2C)cc1 (stereo not drawn),-3.7%
10,CCOc1ccc(-c2c(C#N)c(N)nc3sc(C#N)c(N)c23)cc1,-1.4%
11,COc1ccc(NC(=O)c2ccc(N(Cc3ccc(Cl)cc3)S(C)(=O)=O)cc2)c(OC)c1,26.7%
12,O=C1c2ccccc2-c2onc3ccc(Sc4ccccc4)c1c23,17.9%
13,COc1ccc(/C=C2\SC(=S)N(c3ccc(F)cc3)C2=O)cc1OC,105%
14,Cc1ccc(N[C@@H]2O[C@H](CO)[C@@H](O)[C@H](O)[C@@H]2O)cc1,11%
15,C=CCc1ccccc1OCCOc1ccc(/C=c2\sc3nc4ccccc4n3c2=O)cc1OCC,100%
16,O=C(NC(=S)Nc1ccc2c(c1)-c1ccccc1C2)c1ccccc1,51.9%
17,CCOc1ccc(NC(=O)c2cc3cc(OC)ccc3oc2=O)cc1,13.8%
18,CCOC(=O)c1c(NC(=O)c2ccc(C(=O)c3ccccc3)cc2)sc2c1CCC2,10.7%
19,Brc1ccc2nc(N3CCNCC3)nc(-c3ccccc3)c2c1,-8.1%
20,COc1ccc(OC)c(CN2CCN(S(C)(=O)=O)CC2)c1,-14%
21,CC1=C(C(=O)OCCc2ccccc2)C(c2ccccc2OCc2ccccc2)C2=C(CCCC2=O)N1 (stereo not drawn),-6%
22,O=C1/C(=C/c2c3ccccc3nc3ccccc23)Sc2ccccc21,-0.5%
23,C=CCN1C(=O)/C(=C\c2ccc(OCc3ccccc3)cc2)SC1=S,11.4%
24,O=C(COc1ccc(Cl)cc1)Nc1ccc2oc(-c3ccccc3)nc2c1,-6.4%
25,COC(=O)c1ccc(C(=O)OC)c(NC(=O)/C=C/c2ccc(Cl)cc2)c1,-6.4%
26,CCC1=NN(C(=O)c2ccncc2)C(O)(c2ccc(Br)cc2)C1 (stereo not drawn),10.2%

row,SMILES,displacement
1,Cc1cccc(NC(=O)/C(C#N)=C\c2ccc(Sc3ccccc3)o2)c1C,74.9%
2,O=C(C1=C(O)C(=O)N(c2nncs2)C1c1ccccc1F)c1cccs1 (stereo not drawn),129%
3,O=C1c2ccccc2C(=O)c2c1cc(NC1CCCCC1)c1nsnc21,15.8%
4,CCOC(=O)C1=C(C)N=c2s/c(=C/c3ccc(C)cc3)c(=O)n2C1c1ccccc1 (stereo not drawn),2.5%
5,CCOC(=O)C1=C(C)NC2=C(C(=O)CC(C)(C)C2)C1c1ccc(OC(F)F)cc1 (stereo not drawn),-0.2%
6,Cc1cc(C=C2C(=O)NC(=O)NC2=O)c(C)n1-c1ccc(N2CCOCC2)cc1,126%
7,Cc1ccc(/C=C2\SC(=S)N(c3ccc(F)cc3)C2=O)o1,101%
8,O=C(c1ccc([N+](=O)[O-])cc1)N1CCN(c2nc(-c3ccccc3)c3cc(Cl)ccc3n2)CC1,17.5%
9,CCSC1C(C)=C(C)C(=O)N1C(C)(C)c1cc(Cl)cc(Cl)c1 (stereo not drawn),21.2%
10,COc1ccccc1NC1=C(Cl)C(=O)N(c2ccc(C)cc2C)C1=O,8.3%
11,C=C1CSc2nc(=O)c3c4c(sc3n21)CCC4,11.7%
12,O=C(Nc1ccc(NC(=O)c2ccc(-c3ccc(Cl)cc3Cl)o2)cc1)c1ccccc1,83.5%
13,C=CCNC(=O)Nc1ccc2nccnc2c1,8.7%
14,O=C(/C=C/c1ccc(F)cc1)NC(=S)NCc1ccco1,18.2%
15,Cc1nc([N+](=O)[O-])cn1-c1cccc(O)c1,3%
16,CCOc1cc(C=C2C(=O)NC(=O)NC2=O)ccc1OCc1ccccc1,33.7%
17,COc1ccc(-c2ccc(-c3nnc(-c4cccc(C)c4)o3)cc2)cc1,-5.4%
18,CC(C)c1ccc(C2OC3(C(=O)c4ccccc4C3=O)C3C(=O)N(c4ccc(Cl)c(Cl)c4)C(=O)C23)cc1 (stereo not drawn),4.5%
19,Cc1ccc2c(c1)NC(c1ccccc1)C1=C(CC(C)(C)CC1=O)N2 (stereo not drawn),-3.1%
20,COc1cccc(-c2nnc(-c3ccncc3)o2)c1,6.6%
21,CCOC(=O)C1=C(C)N=c2s/c(=C\c3ccc(N(C)C)cc3)c(=O)n2C1c1ccc(OC)c(OC)c1 (stereo not drawn),-38.5%
22,O=C(c1ccc(F)cc1)N1CCN(c2cccc(Cl)c2)CC1,2.4%
23,COc1ccc(OC)c(NC(=O)CN(c2ccc(Br)cc2)S(C)(=O)=O)c1,-12.8%
24,O=C(CN(c1cccc([N+](=O)[O-])c1)S(=O)(=O)c1ccccc1)NCC1CCCO1 (stereo not drawn),-4.4%
25,O=C1OC(c2ccccc2F)=N/C1=C\c1cccc([N+](=O)[O-])c1,9.9%
26,COc1cc(C2OCC3(CO)C(C)C=C(C)C2C3C)ccc1O (stereo not drawn),16.4%

row,SMILES,displacement
1,O=C(/C=C\Nc1ccc2c(c1)OCO2)c1ccc2c(c1)OCO2,104%
2,CCOc1cc(/C=C2\SC(=S)N(C)C2=O)ccc1O,-6.7%
3,COc1ccc2c(c1)C1C=CCC1C(C(=O)O)N2 (stereo not drawn),150%
4,O=C(CCCC(=O)OCC(F)(F)C(F)F)Nc1nccs1,9.8%
5,COc1ccc(CC(=O)N=Nc2c(O)n(CN3CCN(C)CC3)c3ccccc23)cc1,-3%
6,Cc1ccc(N2C(=O)NC(=O)/C(=C/c3ccc(C)c([N+](=O)[O-])c3)C2=O)cc1,-16.7%
7,COC(=O)C1=C(C)N(c2ccc(Cl)cc2)/C(=C\c2ccc(OCC(=O)Nc3ccccc3OC)cc2)C1=O,10.4%
8,CCOC(=O)c1c(NC(=O)c2ccc(OC(C)C)c(OCC)c2)sc2ccccc12,80%
9,CC1=C(C(=O)Nc2ccccc2)C(c2ccccc2Br)NC(=S)N1 (stereo not drawn),-1.9%
10,Cc1c(NC(=O)/C=C/c2ccccc2)c(=O)n(-c2ccccc2)n1C,2.7%
11,CCOc1cc(/C=C(\C#N)c2nc3ccccc3s2)ccc1O,0%
12,CCOC(=O)c1ccc(NC(=O)c2cc(-c3cccs3)nc3ccccc23)cc1,4.7%
13,COc1cccc(-c2csc(/C(C#N)=C/c3sccc3C)n2)c1,-8.9%
14,CCOC(=O)C1=C(O)/C(=C/c2ccc(N(C)C)cc2)SC1=Nc1cccc2ccccc12,168%
15,COc1ccc(/C=C2\C(=O)NC(=O)N(c3ccc(F)cc3)C2=O)cc1OC,-27.7%
16,NNC(=O)CSc1nc2ccccc2n1Cc1ccccc1,-9.6%
17,CC(=O)Nc1ccc(S(=O)(=O)N(Cc2ccccc2)C(C)C)cc1,130%
18,COc1ccccc1CC(=O)N1CCN(c2ccc([N+](=O)[O-])cc2)CC1,11.9%
19,O=C(COc1ccc([N+](=O)[O-])cc1)Nc1cc(C(F)(F)F)cc(C(F)(F)F)c1,-2.6%
20,C=C(Br)Cn1c(C)nc2ccccc21,14.6%
21,N/C(=N\OC(=O)c1cccc(F)c1)c1ccccc1,-7.1%
22,O=C(O)CCCN1C(=O)/C(=C/c2cccc(Br)c2)SC1=S,91.2%
23,COc1cc(C2NC(=O)c3c(sc4c3CCN(C)C4)N2)cc(OC)c1OC (stereo not drawn),3.2%
24,CN1C(=O)C(=Cc2ccc(-c3ccc(Cl)c(C(=O)O)c3)o2)C(=O)N(C)C1=O,14.5%
25,O=C(COc1ccccc1[N+](=O)[O-])Nc1cc(-c2nc3ccccc3o2)ccc1Cl,91.6%
